Experimental data published in PubChem BioAssay (NCI).
Compounds without any hit were thinned out: in the full panel of roughly 83,000, 20% have a hit.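 48-hour exposure, single concentration, 96-well plates; percent growth endpoint where 0 means no net growth. Active: below 10.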 A number with no mark means an inactive call. The source made the active and inactive calls.

Columns and labels:
Assay in all cases: NCI-60 one-dose screen, 48 h (100 = growth as untreated, 0 = no growth, -100 = all killed)
Conditions in all cases: 10 µM unless noted
HCT-15 colon = system: HCT-15 colon
HT29 colon = system: HT29 colon
SNB-75 CNS = system: SNB-75 CNS
SNB-19 CNS = system: SNB-19 CNS
U251 CNS = system: U251 CNS
PC-3 prostate = system: PC-3 prostate
SK-MEL-5 melanoma = system: SK-MEL-5 melanoma
UACC-62 melanoma = system: UACC-62 melanoma
LOX IMVI melanoma = system: LOX IMVI melanoma
SK-MEL-28 melanoma = system: SK-MEL-28 melanoma
SK-MEL-2 melanoma = system: SK-MEL-2 melanoma
EKVX NSCLC = system: EKVX NSCLC
SN12C renal = system: SN12C renal
UO-31 renal = system: UO-31 renal
TK-10 renal = system: TK-10 renal
ACHN renal = system: ACHN renal
CAKI-1 renal = system: CAKI-1 renal
A498 renal = system: A498 renal
CCRF-CEM leukemia = system: CCRF-CEM leukemia
MOLT-4 leukemia = system: MOLT-4 leukemia

Compound	growth (HCT-15 colon)	growth (HT29 colon)	growth (SNB-75 CNS)	growth (SNB-19 CNS)	growth (U251 CNS)	growth (PC-3 prostate)	growth (SK-MEL-5 melanoma)	growth (UACC-62 melanoma)	growth (LOX IMVI melanoma)	growth (SK-MEL-28 melanoma)	growth (SK-MEL-2 melanoma)	growth (EKVX NSCLC)	growth (SN12C renal)	growth (UO-31 renal)	growth (TK-10 renal)	growth (ACHN renal)	growth (CAKI-1 renal)	growth (A498 renal)	growth (CCRF-CEM leukemia)	growth (MOLT-4 leukemia)
COc1cc2oc(-c3cccc(C(=O)N[C@@H](CC(C)C)C(=O)OC(C)(C)C)c3)cc(=O)c2c(OC)c1OC	36.9%	83.7%	80.9%	78.3%	76.1%	58.4%	74.1%	51.6%	46.5%	95.9%	81.6%	89.7%	57%	39.6%	95%	69.7%	53.6%	96.7%	40.2%	62.1%
CS(=O)(=O)Nc1cc(-c2ccc3ncc(C#N)c(NCc4cccc(F)c4)c3c2)cnc1Cl	5.75% (active)	9.57% (active)	45.7%	11.9%	10.3%	4.17% (active)	-96.6% (active)	-20.2% (active)	-55% (active)	4.56% (active)	-63.4% (active)	-7.05% (active)	15.4%	2.87% (active)	-11% (active)	10.1%	4.52% (active)	-48.9% (active)	15.1%	-10.6% (active)
NS(=O)(=O)c1ccc(Nc2nc(SCC(=O)c3ccc(Cl)cc3)nc3c2CCCC3)cc1	22.1%	8.57% (active)	85.8%	65.9%	51.3%	31.4%	65.8%	48.2%	23.6%	68.5%	67%	47.8%	25.6%	38%	86.6%	42%	43.2%	61.1%	41.1%	38.4%
N#Cc1cccc(NC(=O)c2cc(-c3ccc(F)cc3F)ccc2O)c1	6.97% (active)	94.9%	3.99% (active)	11.4%	10.9%	9.28% (active)	-74.3% (active)	-12.9% (active)	1.22% (active)	25%	0.79% (active)	10.3%	4.45% (active)	-14.2% (active)	19.3%	5.79% (active)	-16.7% (active)	-33.1% (active)	20.1%	6.28% (active)
CCCCCc1ccc(S(=O)(=O)Nc2cc(-c3csc(NC(=O)CN4CCN(CCO)CC4)n3)ccc2OC)cc1	-9.25% (active)	4.51% (active)	92.6%	31%	2.41% (active)	48%	-88.8% (active)	-32.9% (active)	-82.5% (active)	-60.5% (active)	94.9%	73.6%	74.7%	54.5%	104%	65.6%	70.8%	63.1%	4.78% (active)	6.18% (active)
CCN1CCN(Cc2ccc(C(=O)Nc3ccc(C)c(Oc4ccc(-c5[nH]nc6ncnc(N)c56)cc4)c3)cc2C(F)(F)F)CC1	68.6%	17%	95.8%	101%	89.4%	70.7%	76.1%	89.1%	57.2%	75.4%	90%	106%	86.5%	84.4%	117%	91.9%	88.3%	98.4%	31%	67.4%
O=C1[C@H]2Cc3c([nH]c4ccccc34)[C@@H](c3ccc(Br)cc3)N2C(=O)CN1C1CCN(CC2CCCCC2)CC1	-91.2% (active)	-71.1% (active)	-1.64% (active)	4.34% (active)	-90.8% (active)	-52.3% (active)	-99.8% (active)	42.3%	-87.1% (active)	-95.5% (active)	16.7%	-79.2% (active)	-96.9% (active)	12.3%	-85.2% (active)	-95.1% (active)	-32.9% (active)	-15.4% (active)	-27.9% (active)	-43.5% (active)
CCCCc1nc(/C=N/Nc2nc(Nc3ccccc3)nc(Nc3ccc(S(N)(=O)=O)cc3)n2)c(Cl)[nH]1	103%	102%	112%	30.7%	-1.83% (active)	83%	75.2%	72.8%	41.1%	71%	65.8%	102%	93.6%	85.4%	112%	100%	105%	89.3%	12.5%	41.4%
Cc1ccc(-c2nnc(SCc3ccc(O)c4ncccc34)o2)cc1	10.8%	79%	0.0889% (active)	11.1%	7.11% (active)	12.2%	2.42% (active)	2.61% (active)	4.71% (active)	22.8%	34.8%	22.1%	34.5%	-12.8% (active)	24.3%	10.3%	24.8%	36.5%	12.3%	10.8%
O=C1[C@H]2Cc3c([nH]c4ccccc34)[C@@H](c3ccc(Cl)cc3)N2C(=O)CN1C1CCN(Cc2ccccc2)CC1	23.7%	27.1%	79.8%	66.5%	63.7%	30.4%	56.1%	75.4%	17.4%	67.8%	84.7%	41.3%	45.9%	26.4%	82.3%	40.6%	38%	74.8%	43.3%	27.1%
C#CC(=O)N(c1ccc(OC)cc1OC)C(C(=O)NCC(=O)OCC)c1cccs1 (stereo not given)	56.6%	-7.89% (active)	-71% (active)	77.1%	5.16% (active)	-13.2% (active)	99.3%	82.6%	-78.8% (active)	92.4%	95%	36.4%	44.9%	-79.9% (active)	105%	-90.2% (active)	-83.9% (active)	57.2%	-53.8% (active)	-22.2% (active)
CCO/C=N/C1=C(C#N)C(c2ccc(F)cc2)c2sc3c(CC)cccc3c2O1 (stereo not given)	12.6%	10.1%	3.71% (active)	21.4%	21.4%	13.6%	26.6%	16.1%	14.7%	61%	42.7%	49%	22.9%	32.2%	63.9%	28.4%	36.4%	-3.45% (active)	13.1%	19.8%
NS(=O)(=O)c1ccc(Nc2nc(N/N=C/c3ccccn3)nc(Nc3ccccc3)n2)cc1	17.6%	6.29% (active)	-25.4% (active)	9.62% (active)	-55.2% (active)	-7.87% (active)	-84.8% (active)	-49.3% (active)	-43.7% (active)	-64.3% (active)	-82% (active)	13.3%	2.73% (active)	17.4%	2.56% (active)	17.5%	-25.3% (active)	-67.6% (active)	5.99% (active)	3.13% (active)
CCCn1cnc2c(c1=N)C(c1ccc(Cl)cc1)c1sc3c(C)cccc3c1O2 (stereo not given)	13%	5.11% (active)	26.7%	26.5%	19.4%	6.9% (active)	28.7%	5.02% (active)	19.6%	60.9%	33.5%	42.7%	17.9%	32.2%	93.3%	29.1%	29.8%	-13.1% (active)	3.96% (active)	15.5%
CS(=O)(=O)c1ccc(-c2nn(-c3ccccc3)cc2/C=N/NC(=O)c2nc(N)n[nH]2)cc1	88.9%	101%	103%	101%	101%	100%	98.6%	90.8%	84.7%	108%	108%	90.3%	94.7%	96.8%	110%	93.7%	96.6%	101%	43.7%	67.1%
